“And” between values parts separate entries of the source, which are not always exact repeats. Equal values may be shown once. About 85 (1%) of roughly 5,700 compounds were called active. No stated cut-off is given here; in the data, active means p53-positive nuclei above about 36% (passing the limit was not always enough); inactive means the rest. Shown is part of a subset that was picked to be rich in actives. More than one record can exist for a structure, and the calls need not agree.

A short description of assay [1]: p53 stabilisation in HPV-positive human cells, imaging, p53-positive nuclei imaging, 24 h, 48 h (AID 1508601). As to conditions: 24/48 h.
Assay [2] concerns the target Cellular tumor antigen p53 (Homo sapiens) (UniProt P04637). Described as above. The note with it: 24/48 h, stronger effect = higher value.
Setting [3] is: measured here: cell number at 24 h, Library stock concentration: 10 mM.
Setting [4] is: measured here: cell number at 48 h, Library stock concentration: 10 mM.
[5] abbreviates: Library stock concentration: 10 mM.
[6] abbreviates: measured here: p53 positive nuclei at 24 h, Library stock concentration: 10 mM.
[7] abbreviates: measured here: cell number at 24 h, Library stock concentration: 3.33 mM.
Setting [8] is: measured here: cell number at 48 h, Library stock concentration: 3.33 mM.
The mark [9] stands for this setting: Library stock concentration: 3.33 mM.
Where [10] appears, read: measured here: p53 positive nuclei at 24 h, Library stock concentration: 3.33 mM.
[11] abbreviates: measured here: cell number at 24 h, concentration not given here.
[12] abbreviates: measured here: cell number at 48 h, concentration not given here.
[13] abbreviates: measured here: p53 positive nuclei at 24 h, concentration not given here.
Setting [14] is: measured here: cell number at 24 h, Library stock concentration: 46 uM.
Setting [15] is: measured here: cell number at 24 h, Library stock concentration: 278 uM.
Setting [16] is: measured here: cell number at 24 h, Library stock concentration: 1.67 mM.
Where [17] appears, read: measured here: cell number at 48 h, Library stock concentration: 46 uM.
[18] abbreviates: measured here: cell number at 48 h, Library stock concentration: 278 uM.
Where [19] appears, read: measured here: cell number at 48 h, Library stock concentration: 1.67 mM.
[20] abbreviates: Library stock concentration: 46 uM.
The mark [21] stands for this setting: Library stock concentration: 278 uM.
Where [22] appears, read: Library stock concentration: 1.67 mM.
Where [23] appears, read: measured here: p53 positive nuclei at 24 h, Library stock concentration: 46 uM.
Where [24] appears, read: measured here: p53 positive nuclei at 24 h, Library stock concentration: 278 uM.
Where [25] appears, read: measured here: p53 positive nuclei at 24 h, Library stock concentration: 1.67 mM.

Chain of Cellular tumor antigen p53 (Homo sapiens) (P04637 whole entry, looked up): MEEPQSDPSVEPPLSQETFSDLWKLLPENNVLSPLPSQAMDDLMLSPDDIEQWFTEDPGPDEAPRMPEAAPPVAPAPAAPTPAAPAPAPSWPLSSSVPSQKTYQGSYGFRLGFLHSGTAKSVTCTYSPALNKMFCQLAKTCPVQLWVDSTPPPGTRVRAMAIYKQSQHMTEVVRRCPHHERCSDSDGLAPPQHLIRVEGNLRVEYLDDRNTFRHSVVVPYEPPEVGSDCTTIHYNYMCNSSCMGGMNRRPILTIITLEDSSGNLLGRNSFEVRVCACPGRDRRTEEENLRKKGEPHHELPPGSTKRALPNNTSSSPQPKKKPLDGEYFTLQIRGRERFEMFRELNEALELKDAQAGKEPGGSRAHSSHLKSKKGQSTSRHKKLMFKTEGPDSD

For the compound `CCN1CCN(Cc2ccc(NC(=O)c3ccc(C)c(Oc4ccnc5[nH]ccc45)c3)cc2C(F)(F)F)CC1`, the nuclei count, normalised in assay [1] (measured here: cell number at 24 h, Library stock concentration: 80 uM) stood at 106%; in assay [1] (measured here: cell number at 24 h, Library stock concentration: 400 uM), 105%; in assay [1] (measured here: cell number at 24 h, Library stock concentration: 2 mM), 97.9%; in assay [1] (setting [3]), 101%; in assay [1] (measured here: cell number at 48 h, Library stock concentration: 80 uM), 116%; in assay [1] (measured here: cell number at 48 h, Library stock concentration: 400 uM), 108%. Further, the nuclei count, normalised in assay [1] (measured here: cell number at 48 h, Library stock concentration: 2 mM) stood at 111%; in assay [1] (setting [4]), 112%. Further, the p53-positive nuclei, normalised was -0.0678% (inactive) in assay [2] (Library stock concentration: 80 uM); 0.0485% (inactive) in assay [2] (Library stock concentration: 400 uM); -0.223% (inactive) in assay [2] (Library stock concentration: 2 mM); -0.127% (inactive) in assay [2] (setting [5]); -0.156% in assay [2] (measured here: p53 positive nuclei at 24 h, Library stock concentration: 80 uM); -0.0165% in assay [2] (measured here: p53 positive nuclei at 24 h, Library stock concentration: 400 uM). For the same compound, the p53-positive nuclei, normalised was -0.102% in assay [2] (measured here: p53 positive nuclei at 24 h, Library stock concentration: 2 mM) and -0.00926% in assay [2] (setting [6]).

Turning to `COc1cccc2c1C(=O)c1c(O)c3c(c(O)c1C2=O)C[C@@](O)(C(=O)CO)CC3O[C@H]1CC(N)C(O)C(C)O1` (stereo partly drawn), the nuclei count, normalised was 45.5% and 23.6% in assay [1] (setting [7]); 36.1% and 17% in assay [1] (setting [8]). In addition, the p53-positive nuclei, normalised in assay [2] (setting [9]) was 21.6% (inactive) and 89.4% (active); in assay [2] (setting [10]) it was 2.1% and 92.1%.

Turning to `COc1cccc2c1C(=O)c1c(O)c3c(c(O)c1C2=O)C[C@@](O)(C(=O)CO)C[C@@H]3OC1CC(N)C(OC2CCCCO2)C(C)O1` (stereo partly drawn), the nuclei count, normalised in assay [1] (setting [7]) stood at 43.4%; in assay [1] (setting [8]), 38.3%. The p53-positive nuclei, normalised in assay [2] (setting [9]) was 16.4% (inactive); in assay [2] (setting [10]), 10.3%.

With `C=C1C[C@H](O)[C@H](C/C=C\CCCC(=O)O)[C@H]1/C=C/C(=O)CCCCC`, the nuclei count, normalised came to 111% in assay [1] (setting [11]) and 105% in assay [1] (setting [12]). Moreover, the p53-positive nuclei, normalised in assay [2] (concentration not given here) was 0.125% (inactive); in assay [2] (setting [13]) it was -0.0213%.

For `Nc1ccn(C2OC(CO)C(O)C2F)c(=O)n1` (stereo not drawn), the nuclei count, normalised in assay [1] (measured here: cell number at 24 h, Library stock concentration: 500 nM) was 115%; in assay [1] (measured here: cell number at 24 h, Library stock concentration: 1.5 uM), 111%; in assay [1] (measured here: cell number at 24 h, Library stock concentration: 4.6 uM), 77%; in assay [1] (measured here: cell number at 24 h, Library stock concentration: 13.7 uM), 64.6%; in assay [1] (measured here: cell number at 24 h, Library stock concentration: 41 uM), 64.5%; in assay [1] (measured here: cell number at 24 h, Library stock concentration: 123 uM), 60.1%. Also, the nuclei count, normalised came out at 55.2% in assay [1] (measured here: cell number at 24 h, Library stock concentration: 370 uM); 59.3% in assay [1] (measured here: cell number at 24 h, Library stock concentration: 1.111 mM); 55.3% in assay [1] (measured here: cell number at 24 h, Library stock concentration: 3.333 mM); 51.2% in assay [1] (setting [3]); 115% in assay [1] (measured here: cell number at 48 h, Library stock concentration: 500 nM); 107% in assay [1] (measured here: cell number at 48 h, Library stock concentration: 1.5 uM). Besides, the nuclei count, normalised came out at 62% in assay [1] (measured here: cell number at 48 h, Library stock concentration: 4.6 uM); 51.1% in assay [1] (measured here: cell number at 48 h, Library stock concentration: 13.7 uM); 50.8% in assay [1] (measured here: cell number at 48 h, Library stock concentration: 41 uM); 48.7% in assay [1] (measured here: cell number at 48 h, Library stock concentration: 123 uM); 44.4% in assay [1] (measured here: cell number at 48 h, Library stock concentration: 370 uM); 46.2% in assay [1] (measured here: cell number at 48 h, Library stock concentration: 1.111 mM). Further, the nuclei count, normalised in assay [1] (measured here: cell number at 48 h, Library stock concentration: 3.333 mM) worked out at 45.1%; in assay [1] (setting [4]) it was 41.5%. Moreover, the p53-positive nuclei, normalised in assay [2] (Library stock concentration: 500 nM) was -0.105% (inactive); in assay [2] (Library stock concentration: 1.5 uM) it was -0.0067% (inactive); in assay [2] (Library stock concentration: 4.6 uM), 0.019% (inactive); in assay [2] (Library stock concentration: 13.7 uM) it was 0.162% (inactive); in assay [2] (Library stock concentration: 41 uM), 0.839% (inactive); in assay [2] (Library stock concentration: 123 uM), 0.265% (inactive). Moreover, the p53-positive nuclei, normalised in assay [2] (Library stock concentration: 370 uM) was 0.43% (inactive); in assay [2] (Library stock concentration: 1.111 mM) it was 0.292% (inactive); in assay [2] (Library stock concentration: 3.333 mM), 0.443% (inactive); in assay [2] (setting [5]), 0.266% (inactive); in assay [2] (measured here: p53 positive nuclei at 24 h, Library stock concentration: 500 nM), -0.0685%; in assay [2] (measured here: p53 positive nuclei at 24 h, Library stock concentration: 1.5 uM) it was 0.0513%. Further, the p53-positive nuclei, normalised in assay [2] (measured here: p53 positive nuclei at 24 h, Library stock concentration: 4.6 uM) was 0.0647%; in assay [2] (measured here: p53 positive nuclei at 24 h, Library stock concentration: 13.7 uM) it was -0.0822%; in assay [2] (measured here: p53 positive nuclei at 24 h, Library stock concentration: 41 uM), 0.108%; in assay [2] (measured here: p53 positive nuclei at 24 h, Library stock concentration: 123 uM), 0.0172%; in assay [2] (measured here: p53 positive nuclei at 24 h, Library stock concentration: 370 uM), -0.0726%; in assay [2] (measured here: p53 positive nuclei at 24 h, Library stock concentration: 1.111 mM) it was -0.0774%. Moreover, the p53-positive nuclei, normalised in assay [2] (measured here: p53 positive nuclei at 24 h, Library stock concentration: 3.333 mM) was 0.296%; in assay [2] (setting [6]), -0.0521%.

As to `CC(C)(C)Nc1nc2cc(Cl)c(Cl)cc2nc1S(C)(=O)=O`, the nuclei count, normalised was 108% in assay [1] (setting [14]); 105% in assay [1] (setting [15]); 93.6% in assay [1] (setting [16]); 44.4% in assay [1] (setting [3]); 118% in assay [1] (setting [17]); 109% in assay [1] (setting [18]). For the same compound, the values for the nuclei count, normalised in assay [1] (setting [19]) and in assay [1] (setting [4]) were 106% and 50%, respectively. For the same compound, the p53-positive nuclei, normalised in assay [2] (setting [20]) was -0.222% (inactive); in assay [2] (setting [21]), -0.1% (inactive); in assay [2] (setting [22]), -0.239% (inactive); in assay [2] (setting [5]) it was 1.33% (inactive); in assay [2] (setting [23]) it was -0.151%; in assay [2] (setting [24]), -0.151%. Moreover, the p53-positive nuclei, normalised worked out at 0.616% in assay [2] (setting [25]) and 1.86% in assay [2] (setting [6]).

For `CC(C)CC1(CO)CCCN(C(=O)c2cccc(C#CC(C)(C)O)c2)C1` (stereo not drawn), the nuclei count, normalised in assay [1] (setting [11]) was 99%; in assay [1] (setting [12]) it was 100%. Besides, the p53-positive nuclei, normalised is 0.108% (inactive) in assay [2] (concentration not given here) and 0.27% in assay [2] (setting [13]).

Consider `O=C(O)C1=CC(O)C(O)C(O)C1` (stereo not drawn), for which the nuclei count, normalised in assay [1] (setting [7]) and in assay [1] (setting [8]) was 109% throughout. Besides, the p53-positive nuclei, normalised in assay [2] (setting [9]) is -0.187% (inactive); in assay [2] (setting [10]), -0.275%.

With `COC(=O)C(NC(=O)c1cc(-c2ccccc2)nc2ccccc12)c1ccccc1` (stereo not drawn), the nuclei count, normalised in assay [1] (setting [14]) worked out at 105%; in assay [1] (setting [15]), 105%; in assay [1] (setting [16]), 93.3%; in assay [1] (setting [3]), 96.9%; in assay [1] (setting [17]), 111%; in assay [1] (setting [18]), 107%. Further, the nuclei count, normalised in assay [1] (setting [19]) amounted to 100%; in assay [1] (setting [4]), 103%. For the same compound, the p53-positive nuclei, normalised in assay [2] (setting [20]) is -0.241% (inactive); in assay [2] (setting [21]) it was -0.232% (inactive); in assay [2] (setting [22]), -0.104% (inactive); in assay [2] (setting [5]), 0.115% (inactive); in assay [2] (setting [23]), -0.21%; in assay [2] (setting [24]) it was -0.0834%. In addition, the p53-positive nuclei, normalised was 0.359% in assay [2] (setting [25]) and 0.069% in assay [2] (setting [6]).

The values are drawn from PubChem BioAssay AID1508601 (ICCB-Longwood Screening Facility, Harvard Medical School, 2020).
